Luc counter – Counterscreen for Luciferase (Kinase-Glo TM) Inhibition. Kinase-Glo luciferase, ATP luminescence, 8 min. 200,000 tested, 0.28% active. Potency, µM (titrated, usually from 38.3 µM), without a hit: at the top dose activity change, negative = inhibition, actives largely listed as inhibitors. Luciferin 4-monooxygenase (Photuris pensylvanica), Q27757; note: % is set by controls: 0 for no effect and ±100 for the full control effect; nearly all actives have a fitted effect of over 60% in size
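Light output from Kinase-Glo luciferase with luciferin and 10 uM ATP in 50 mM imidazole pH 7.2, KCl, MgCl2, Tween 20, BSA; compound pin-delivered, 8-min ambient incubation, then luminescence read.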
Rab9 promoter act – qHTS Assay for Rab9 Promoter Activators; Huh7 Rab9 promoter-luciferase reporter, luminescence, 24 h; Potency, µM (titrated, usually from 9.22 µM), for the others: at the top dose activation, negative = inhibition, actives largely listed as activators; 320,000 tested, 2.8% active; note: % of control where 0% means no effect; nearly all actives have a fitted effect of over 60% in size
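Luminescence read-out: Huh7 cells stably expressing Rab9-luciferase, treated 24 h with compound at 37 °C, then lysed with luciferase reagent for 10 min at ambient before reading.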
ELG1 genotoxic – qHTS screen for small molecules that induce genotoxicity in human embryonic kidney (HEK293T) cells expressing luciferase-tagged ELG1. HEK293T ELG1-luciferase reporter, luminescence, 16 h. Potency, µM (titrated, usually from 46 µM), without a hit: at the top dose activity change, positive = activation, hits mostly activators. 330,000 tested, 1.3% active; note: % of control where 0% means no effect; nearly all actives have a fitted effect of over 60% in size
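Cells (2,000/well) expressing the ELG1-luciferase fusion are dosed by pin tool and kept 16 hr at 37 °C, 5% CO2. Signal comes from ONE-Glo luciferase reagent after 30 min at room temperature.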
NPC1 prom act – qHTS Assay for NPC1 Promoter Activators; AID 485313, 2010; 320,000 tested, 2.4% active; Potency, µM (series often up to 9.22 µM), for inactives: at the highest dose activation, hits mostly activators; Huh7 NPC1 promoter luciferase reporter, 24 h; note: % of control where 0% means no effect; nearly all actives have a fitted effect of over 60% in size
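Compounds in DMSO were transferred onto Huh7 NPC1-luciferase reporter cells pre-incubated 2 h; after 24 h at 37 °C, Amplite reagent was dispensed and luminescence recorded 10 min later.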
SMN2 splice enh – qHTS Assay for Enhancers of SMN2 Splice Variant Expression; 210,000 tested, 2.8% active; Potency, µM (doses to about 46.1 µM), for the others: top-dose activity change, positive = activation, most hits filed as activators; AID 1458, 2008; HEK293 SMN2-luciferase splicing reporter, luminescence, 30-36 h; note: % of control where 0% means no effect; nearly all actives have a fitted effect of over 55% in size
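HEK293 cells carry an SMN2 minigene-luciferase reporter in which exon 7 inclusion puts luciferase in frame. Cells were seeded at 2000 cells/well, attached for 10-12 hours, then exposed to compounds for 30-36 hours at 37C before ONE-Glo luminescence.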
FLuc modulator – qHTS profiling assay for firefly luciferase inhibitor/activator using purifed enzyme and Km concentrations of substrates (counterscreen for miR-21 project). Luciferin 4-monooxygenase (Photinus pyralis), P08659. purified FLuc, Km substrates, luminescence inhibition. Potency, µM (series often up to 57.5 µM), for inactives: at the highest dose activity change, negative = inhibition, most hits filed as inhibitors. 360,000 tested, 6.9% active. AID 588342, 2011;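 note: plate controls were vehicle for no effect and reference inhibitor for full effect; nearly all actives have a fitted effect of over 55% in size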
Target sequence (P08659 whole entry, looked up): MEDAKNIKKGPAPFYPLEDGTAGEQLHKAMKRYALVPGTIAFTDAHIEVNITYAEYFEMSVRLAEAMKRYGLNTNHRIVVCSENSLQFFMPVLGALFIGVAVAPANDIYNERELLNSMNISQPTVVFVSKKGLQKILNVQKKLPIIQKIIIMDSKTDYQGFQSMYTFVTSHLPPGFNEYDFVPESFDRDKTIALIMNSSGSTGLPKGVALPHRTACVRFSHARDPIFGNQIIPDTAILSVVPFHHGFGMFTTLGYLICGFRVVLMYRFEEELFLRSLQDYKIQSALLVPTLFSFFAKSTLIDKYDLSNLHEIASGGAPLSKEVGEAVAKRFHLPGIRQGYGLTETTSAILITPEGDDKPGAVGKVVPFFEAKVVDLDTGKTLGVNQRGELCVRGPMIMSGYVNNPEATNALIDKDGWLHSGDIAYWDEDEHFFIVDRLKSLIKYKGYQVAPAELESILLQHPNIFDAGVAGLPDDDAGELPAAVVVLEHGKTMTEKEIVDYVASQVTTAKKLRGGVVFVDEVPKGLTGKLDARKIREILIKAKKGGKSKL
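Purified P. pyralis luciferase (10nM final) with 10uM D-luciferin and 10uM ATP (Km levels) in 50mM Tris acetate pH 7.5, 10mM Mg acetate, 0.01% Tween-20, 0.05% BSA; qHTS 6-point titration, ~60 µM downward; luminescence read.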
* hit, by the source's call; [ ] = another dose, or the depositor's remark. A selection: hits, their analogues and other compounds. The true share with any hit is near 7.5%. Calls come from the whole dose curve; as a rule, active = well fitted curve in the direction sought with a large enough effect; inconclusive = small, poorly fitted or top-dose-only effect, or another doubt; inactive = no such curve, though single readings can be large; an effect the other way counts as inactive or inconclusive. Potency is the fitted concentration of half-maximal effect.

`COc1ccc(NS(=O)(=O)c2ccc(C)c(NC(=O)CN3C(=O)NC4(CCCC4)C3=O)c2)cc1` gave Rab9 promoter act -4.7%, ELG1 genotoxic 2.7% and NPC1 prom act 6.7%.
O=[N+]([O-])c1ccccc1-c1nc(-c2ccc(Br)o2)no1 was read as Luc counter -3.2%, Rab9 promoter act 2.82µM*, ELG1 genotoxic inconclusive, NPC1 prom act 3.16µM*, SMN2 splice enh 17.1%[1.84 µM] and FLuc modulator 3.01µM*.
For COc1ccc(Cl)cc1NC(=O)CSc1nc2c(oc3ccccc32)c(=O)n1Cc1ccco1 the results were SMN2 splice enh 0.8% and FLuc modulator -6.7%.
CCn1cc(-c2cc(C(=O)O)c3ccccc3n2)cn1 was read as Luc counter inconclusive, Rab9 promoter act 13.4%, ELG1 genotoxic -8.9%, NPC1 prom act 6.5%, SMN2 splice enh 2.9% and FLuc modulator 2.69µM*.
Screening O=C(CSc1nnc(NC(=O)c2ccccc2F)s1)NCc1ccco1 returned Rab9 promoter act 3.98µM*, ELG1 genotoxic 16.4µM*, NPC1 prom act 3.55µM* and FLuc modulator 8.49µM*.
COc1cccc2sc3ccc(C#CC4(N)CCCCC4)cc3c(=O)c12 was read as Rab9 promoter act 20.8%, ELG1 genotoxic 10.5%, NPC1 prom act 24.3% and FLuc modulator 19µM*.
For CCOC(=O)c1nc(Nc2ccc(C(=O)OCC(C)C)cc2)c2ccccc2n1 the results were SMN2 splice enh -11.1% and FLuc modulator -3.1%.
`O=C(NC(=S)NC1CCCC1)c1ccccc1` gave Rab9 promoter act inconclusive, ELG1 genotoxic inconclusive, NPC1 prom act inconclusive and FLuc modulator 16.9µM*.
`Cn1c2ccccc2c(=O)c2cc(C#Cc3ccc(N)cc3)ccc21` gave Rab9 promoter act inconclusive, ELG1 genotoxic 6.2%, NPC1 prom act inconclusive and FLuc modulator 6.01µM*.
Screening COc1ccc(S(=O)(=O)c2cn(C)c3cc(N4CCOCC4)c(F)cc3c2=O)cc1 returned FLuc modulator -1.0%.
For COc1ccc([N+](=O)[O-])cc1NCc1ccccc1 the results were Luc counter -0.7%, Rab9 promoter act -3.3%, ELG1 genotoxic inconclusive, NPC1 prom act -4.2%, SMN2 splice enh 31.6µM* and FLuc modulator 0.6%.
For COc1cc(OC)cc(C(=O)Nc2cc(-c3cn4cccnc4n3)ccc2C)c1 the results were Luc counter 1.9%, Rab9 promoter act -6.7%, ELG1 genotoxic 6.4%, NPC1 prom act 1.1%, SMN2 splice enh 5.7% and FLuc modulator inconclusive.
For O=C(N/N=C/c1ccc2c(c1)OCO2)c1cccc(NC(=O)c2ccccc2Cl)c1 the results were Rab9 promoter act 24.7%, ELG1 genotoxic inconclusive, NPC1 prom act -12.5% and FLuc modulator 2.69µM*.
Cc1ccc(C)c(C(=O)COC(=O)CCCC(=O)Nc2cc(C(F)(F)F)ccc2Cl)c1 was read as Luc counter -1.0%, Rab9 promoter act 0.1%, ELG1 genotoxic -0.7%, NPC1 prom act -1.9%, SMN2 splice enh -10.2% and FLuc modulator 4.78µM*.
Screening O=C(COC(=O)C1CCC1)NC(=O)c1ccccc1 returned Rab9 promoter act 0.6%, ELG1 genotoxic -3.7%, NPC1 prom act 0.8% and FLuc modulator inconclusive.
Screening CC1CCCCC1NC(=O)CSc1nnc(COc2ccccc2Cl)o1 (stereo not drawn) returned Luc counter -0.9%, Rab9 promoter act 3.2%, ELG1 genotoxic 0.9%, NPC1 prom act 2.6%, SMN2 splice enh 6.5% and FLuc modulator 21.3µM*.
`Oc1ccc(Cl)cc1N=Nc1ccccc1` gave Rab9 promoter act 0.0%, ELG1 genotoxic 6.8%, NPC1 prom act -26.5% and FLuc modulator 13.5µM*.
Screening Cc1ccc(N2C(=O)C(CC(=O)Nc3ccc(F)cc3)N(Cc3ccc4c(c3)OCO4)C2=O)cc1 (stereo not drawn) returned SMN2 splice enh inconclusive and FLuc modulator -0.1%.
For Fc1ccccc1SCc1nnc(-c2ccccc2Br)o1 the results were Luc counter -7.9%, Rab9 promoter act 0.355µM*, ELG1 genotoxic 2.91µM*, NPC1 prom act 0.708µM*, SMN2 splice enh 2.82µM* and FLuc modulator 0.953µM*.
For CC(C)c1ccc(-c2c(C#N)c(N)nc(SCC(=O)N3CCCCCC3)c2C#N)cc1 the results were Luc counter 5.3%, Rab9 promoter act 0.0%, ELG1 genotoxic 7.3%, NPC1 prom act -2.2%, SMN2 splice enh -18.0% and FLuc modulator -1.8%.
For CC(=O)NN1C(=O)/C(=C/c2ccc(C(C)C)cc2)SC1=S the results were Luc counter -0.2%, Rab9 promoter act -1.7%, ELG1 genotoxic 1.7%, NPC1 prom act 3.4%, SMN2 splice enh -8.1% and FLuc modulator 21.3µM*.
For Cc1c2cnn(-c3ccccc3)c(=O)c2c(C)n1CC(=O)NCc1ccccc1 the results were SMN2 splice enh -5.0% and FLuc modulator -1.4%.
`Cn1c(=N)n(CC(=O)c2ccc(Cl)c(Cl)c2)c2ccccc21` gave Rab9 promoter act inconclusive, ELG1 genotoxic inconclusive, NPC1 prom act inconclusive and FLuc modulator 0.379µM*.
`O=C(Oc1ccc(F)cc1)c1nc(SCc2ccc(F)cc2)ncc1Cl` gave SMN2 splice enh 3.2% and FLuc modulator 2.0%.
CCCCC(=O)Nc1cccc(NC(=O)c2cccc(Br)c2)c1 was read as Luc counter -0.5%, Rab9 promoter act -12.6%, ELG1 genotoxic -12.9%, NPC1 prom act -6.6%, SMN2 splice enh 10.2% and FLuc modulator -17.1%.
For CSc1ccccc1-c1nnc(-c2ccccc2)o1 the results were Luc counter inconclusive, Rab9 promoter act 3.16µM*, ELG1 genotoxic inconclusive, NPC1 prom act 19.8%, SMN2 splice enh 11.2µM* and FLuc modulator 3.38µM*.
COc1cc(C(=O)Nc2cc(-c3cn4cccnc4n3)ccc2C)cc(OC)c1OC was read as Luc counter -0.5%, Rab9 promoter act inconclusive, ELG1 genotoxic 12.5%, NPC1 prom act 0.4%, SMN2 splice enh 0.9% and FLuc modulator 12µM*.
For Cc1oc2cc3oc(=O)c(CCC(=O)NCCC(=O)O)c(C)c3cc2c1C the results were Rab9 promoter act 0.2%, ELG1 genotoxic 10.6%, NPC1 prom act -3.9% and FLuc modulator 12µM*.
Screening c1ccc(-c2ccccc2-c2nc(-c3ccncc3)no2)cc1 returned Luc counter 2.8%, Rab9 promoter act 0.1%, ELG1 genotoxic -2.1%, NPC1 prom act -2.9%, SMN2 splice enh 3.16µM* and FLuc modulator -1.6%.
COc1ccc2c(c1)O[C@@H](c1ccc3c(c1)OCO3)[C@H](OC(=O)Nc1ccc(OC(F)F)cc1)C2=O was read as Luc counter 0.1% and SMN2 splice enh 8.1%.
Screening O=C(O)c1ccc(CN2C(=O)c3ccc(C(=O)O)cc3C2=O)cc1 returned Rab9 promoter act -1.9%, ELG1 genotoxic 1.4%, NPC1 prom act 1.1% and FLuc modulator 0.9%.
`CC(C)(C)c1ccc(C(=O)Nc2ccc(NC(=O)C(=O)O)cc2)o1` gave Luc counter -3.3%, Rab9 promoter act -3.5%, ELG1 genotoxic -1.7%, NPC1 prom act 0.7%, SMN2 splice enh 5.8% and FLuc modulator 9.53µM*.

Source: PubChem (National Center for Advancing Translational Sciences (NCATS))
